# Assay results published in PubChem BioAssay AID720541 (National Center for Advancing Translational Sciences (NCATS), 2013).
# The campaign covered roughly 1,300 compounds. About 420 (32%) were called active. Inconclusive results (about 32%) are left out. The call rests on the fitted dose curve; in most records, active means well fitted inhibition curve with a large enough effect; inconclusive means small, poorly fitted or top-dose-only effect; inactive means no such curve, though single readings can be large or run the other way. Some of the results follow. Entries that show only a call come without a potency.
# Target: C-terminal-binding protein 1 (Homo sapiens) (UniProt Q13363)
# Assay: qHTS for Inhibitors of the Phosphatase Activity of Eya2: Carboxyl-terminal binding protein (CtBP) Counterscreen for Cherry-picked Compounds; further: nearly all actives have a fitted effect of over 65% in size
# Details: purified protein-protein binding, AlphaScreen, 3 h; series mostly up to 46.1 µM
# Procedure, shortened: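 Cherry-picked compounds (final 2.5 nM–46 uM) were incubated 2 h at RT with 25 nM CtBP-6xHIS and 25 nM GST-E1A. Alpha beads (20 ug/mL) were then added for 1 h, light-protected; DMSO and E1A peptide inhibitor wells set the normalization.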
# Potency means the concentration at half of the fitted maximal effect.
row,Structure (SMILES),Potency
1,CCCC(=O)NC(=S)Nc1sc2c(c1C(N)=O)CCC2,inactive
2,Cc1nnc2sc(SCC(=O)Nc3ccc(Br)cc3)nn2c1=O,2.13 µM (active)
3,Cc1ccccc1NC(=O)CSc1ccc(-c2ccccn2)nn1,3.79 µM (active)
4,O=C(Oc1ccc(C(=S)N2CCOCC2)cc1)c1ccc(F)cc1,inactive
5,O=C(CNC(=O)c1[nH]cnc1C(=O)N[C@@H](Cc1ccccc1)C(=O)OCc1ccccc1)OCc1ccccc1,inactive
6,Cc1ccc(C(O)c2ncc(-c3ccc4ccccc4c3)[nH]2)cc1F (stereo not given),inactive
7,CC(=O)Nc1ccc(S(=O)(=O)N2C3CCCC2CC(NC(=O)C2CCCCC2)C3)cc1 (stereo not given),inactive
8,Cc1ccc(OCC(=O)Nc2ccccc2N2CCCC2)c(C)c1,inactive
9,CS(=O)(=O)c1ccc2nc(NC(=O)c3ccccc3Cl)sc2c1,inactive
10,CC1=CC(C)(C)Nc2ccc(OC(=O)CN3C(=O)c4ccccc4C3=O)cc21,inactive
11,COc1ccccc1CNC(=O)CSc1ccc(-c2ccccn2)nn1,8.49 µM (active)
12,O=C(Nc1ncc(Cc2ccccc2Cl)s1)c1ccc(-c2cccc([N+](=O)[O-])c2)o1,inactive
13,CCOc1ccc2[nH]cc(-c3csc(N)n3)c2c1,12 µM (active)
14,COc1ccc(-c2ccc(SCc3cccnc3)nn2)cc1OC,13.5 µM (active)
15,COc1ccc(/C=C/C(=O)Nc2cccc(S(=O)(=O)N3CCOCC3)c2)cc1OC,15.1 µM (active)
16,Oc1ccccc1C=NC1CCCCC1N=Cc1ccccc1O (stereo not given),15.1 µM (active)
17,O=C(O)CCN1C(=O)/C(=C/c2ccc(-c3nc4ccccc4s3)o2)SC1=S,3.01 µM (active)
18,COc1ccc(-c2cn(Cc3ccc4c(c3)C(=O)c3ccccc3C4=O)nn2)cc1,inactive
19,COc1cc(N(C(C)=O)c2ccc(O)c(C(=O)O)c2)c2ncccc2c1,8.49 µM (active)
20,COc1ccc(-c2coc3cc4oc(=O)c(CC(=O)O)c(C)c4cc23)cc1,13.5 µM (active)
21,COCCNC(=O)CCC(=O)NNc1nc2ccccc2c2nc(-c3ccccc3)nn12,inactive
22,CCOC(=O)NNc1nncc2ccccc12,inactive
23,CN(C)c1ccc(/C=C2\C=Cc3ccccc32)cc1[N+](=O)[O-],7.57 µM (active)
24,COc1ccc(NC(=O)c2ccc(COc3ccccc3)o2)c(OC)c1,inactive

row,Structure (SMILES),Potency
1,O=C(/C=C/c1ccco1)Oc1cccc2cccnc12,4.26 µM (active)
2,O=[N+]([O-])c1ccc([N+](=O)[O-])c(Nc2ccc(N3CCOCC3)cc2)c1,inactive
3,Cn1c(-c2cc(Cl)ccc2O)nc2c1c(=O)[nH]c(=O)n2Cc1ccccc1,inactive
4,COc1cc(C=NO)nc(-c2ccccn2)c1,1.07 µM (active)
5,O=C(C[n+]1ccccc1)c1ccc(O)c(O)c1,inactive
6,Cc1c(CC(=O)NCC(=O)O)c(=O)oc2cc3occ(-c4ccccc4)c3cc12,13.5 µM (active)
7,N#C/C(=C\c1ccc(OC(=O)c2ccc(Br)s2)cc1)c1nc2ccccc2[nH]1,inactive
8,CCN(Cc1cccc(S(=O)(=O)O)c1)c1ccc(C(=C2C=CC(=[N+](CC)Cc3cccc(S(=O)(=O)O)c3)C=C2)c2ccccc2S(=O)(=O)[O-])cc1,12 µM (active)
9,CCc1c(C)nc(Nc2nc(C)c3ccc(OC)cc3n2)[nH]c1=O,3.38 µM (active)
10,Cc1nc(NC(=O)c2ccccc2)sc1-c1cc(C(=O)O)nn1Cc1ccccc1,inactive
11,CCOc1cc(/C=C2/NC(=O)NC2=O)cc(Br)c1OCc1ccc(C(=O)O)cc1,inactive
12,CCSc1nc2ccccc2n1C(=O)c1ccc(S(=O)(=O)N2CCCCC2)cc1,inactive
13,CCOC(=O)Cc1nnc(NC(=O)CSc2nnc3c(n2)[nH]c2ccccc23)s1,15.1 µM (active)
14,O=C(Nc1ccc(F)cc1)c1nc[nH]c1C(=O)O,7.57 µM (active)
15,COc1ccc(Oc2nc(-c3ccccn3)ncc2OC)cc1,10.7 µM (active)
16,O=C(CN1C(=O)/C(=C/c2ccco2)SC1=S)Nc1ccc(C(=O)O)c(O)c1,10.7 µM (active)
17,CCOC(=O)Cc1nnc(NC(=O)CSc2nnc3c4ccccc4n(C)c3n2)s1,15.1 µM (active)
18,CC(C)CCNC(=O)c1onc(CSc2ccncc2)c1C(=O)NCCC(C)C,inactive
19,CCOC(=O)c1nc(Nc2ccc(Nc3ccccc3)cc2)c2ccccc2n1,13.5 µM (active)
20,COc1cc(NC(=O)c2ccccc2Cl)ccc1NC(=O)c1cccs1,inactive
21,Cc1cc(C)n2nc(C(=O)NC3CCCc4ccccc43)nc2n1 (stereo not given),inactive
22,Oc1ccc(-c2nc3c4c(ncn3n2)-c2ccccc2CC42CCCC2)cc1,inactive
23,CC(=O)Nc1ccc2nc(C3CC3)n(Cc3ccc(Cl)cc3)c(=O)c2c1,inactive
24,Cc1cc(C(=O)COC(=O)c2cccnc2Cl)c(C)n1-c1c(C)n(C)n(-c2ccccc2)c1=O,inactive

row,Structure (SMILES),Potency
1,CC1=NN(c2ccccc2)C(=O)/C1=C\C=C1/N(C)c2ccccc2C1(C)C,9.53 µM (active)
2,CCCCc1cc(=O)oc2cc(OCC(=O)N3CCC(C(=O)O)(c4ccccc4)CC3)ccc12,inactive
3,COc1cc(NC(=O)c2cccs2)c(OC)cc1NC(=O)Nc1ccc(F)cc1,inactive
4,CN(C)c1ccc(C(=C2C=CC(=[N+](C)C)C=C2)c2c(O)c(S(=O)(=O)[O-])cc3cc(S(=O)(=O)O)ccc23)cc1,9.53 µM (active)
5,Cc1ccc(SCc2nc(N)nc(Nc3ccccc3C)n2)cc1C,inactive
6,CCOC(=O)Cc1nnc(NC(=O)C(CC)Sc2nnc3c4ccccc4n(C)c3n2)s1 (stereo not given),13.5 µM (active)
7,COc1ccc(C2c3[nH]c4ccccc4c3C[C@H]3C(=O)N(C4CCN(Cc5ccccc5)CC4)CC(=O)N23)cc1OC (stereo not given in full),inactive
8,O=C(COC(=O)c1cc(=O)[nH]c2ccccc12)Nc1cccc(S(=O)(=O)N2CCOCC2)c1,inactive
9,Cc1ccc(-c2csc(N3CCN(CCCn4c(C(F)(F)F)nc5ccccc54)CC3)n2)cc1,inactive
10,CCOc1ccc(CCN2C(=O)C(=O)N([C@@H](Cc3ccccc3)CN3CCC[C@H]3CN3C(=O)C(=O)NC[C@@H]3Cc3ccccc3)C[C@@H]2Cc2ccccc2)cc1,inactive
11,Cc1cc(Nc2ccc([N+](=O)[O-])cc2)c2ccccc2n1,inactive
12,Cc1oc2c(Cl)c(Cl)c(O)c(CN(C)C)c2c1C(=O)c1ccc(Cl)cc1,15.1 µM (active)
13,NC(N)=Nc1nc2cc([N+](=O)[O-])ccc2o1,inactive
14,O=C(Oc1cccnc1)c1ccc([N+](=O)[O-])cc1Cl,inactive
15,COc1ccc(-c2nnc(NC(=O)c3ccc(S(=O)(=O)N(C)CC4CCCO4)cc3)o2)c(OC)c1 (stereo not given),16.9 µM (active)
16,O=C(CSc1nnc2c(n1)[nH]c1ccccc12)Nc1cccc(S(=O)(=O)N2CCOCC2)c1,inactive
17,COc1cc2c(cc1OC)C(c1ccc([N+](=O)[O-])cc1)NCC2 (stereo not given),inactive
18,COc1ccc(-n2c(SCC(=O)Nc3cc(C(=O)O)ccc3C)nc3ccccc3c2=O)cc1Cl,8.49 µM (active)
19,COc1ccc(/C=C2\CCc3ccccc3C2=O)cc1CN1CCOCC1,13.5 µM (active)
20,Cc1cc(/C=N/NC(=O)c2ccccn2)c(C)n1-c1cccc([N+](=O)[O-])c1,15.1 µM (active)
21,COc1cc(CNCc2ccc(OC)cc2OC)cc(OC)c1,inactive
22,CC1(C)CC(=O)C=C(c2ccc(COC(=O)c3cc(F)cc(F)c3)cc2)C1=O,inactive
23,O=C(/C=C/c1cccc([N+](=O)[O-])c1)Nc1cccc(NC(=O)c2cccs2)c1,inactive
24,O=C(NCc1ccc2c3c(cccc13)C(=O)N2)c1cccs1,inactive

row,Structure (SMILES),Potency
1,CC(=O)Nc1ccc(S(=O)(=O)Nc2cccc3cccnc23)cc1,4.26 µM (active)
2,Cn1c(=O)c2cc(S(=O)(=O)Nc3cccc(F)c3)ccc2n(C)c1=O,inactive
3,CCCCC(=O)NC(c1ccco1)c1cc(Cl)c2cccnc2c1O (stereo not given),4.78 µM (active)
4,COc1ccc(C(=O)OCC(=O)Nc2ccc(N3CCOCC3)cc2)cc1,inactive
5,CCN(CC)S(=O)(=O)c1cc(OC)ccc1N=Nc1ccc(O)c2ncccc12,inactive
6,COc1ccc(NC(=O)CN(C)C(=O)c2cccc(-n3cccc3)c2)cc1,inactive
7,Oc1ccc(Cl)cc1CNc1cccc2cccnc12,5.36 µM (active)
8,Cc1ccc(-c2n[nH]c(=O)c3ccccc23)cc1S(=O)(=O)Nc1ccccc1,inactive
9,O=C(O)c1c(C(=O)N2N=C3/C(=C/c4ccccc4)CCCC3C2c2ccccc2)cccc1[N+](=O)[O-] (stereo not given),inactive
10,CC1=C(C(=O)N2CCOCC2)CC(CC(=O)NC(c2ccccc2)c2ccccc2)C(=O)N1Cc1ccc(C(C)(C)C)cc1 (stereo not given),inactive
11,COc1cc(/C=C2\C(C)=C(C#N)c3nc(N)c(C#N)c(C)c32)ccc1OCC(=O)O,8.49 µM (active)
12,COc1ccc(-c2nc(N)ncc2-c2csc(C)n2)c(O)c1,inactive
13,COc1ccc(Nc2nc(N)nc(CSC(=S)N3CCCCC3)n2)cc1,inactive
14,Cc1sc2nc3ccc(N4CCCCC4)nn3c(=O)c2c1C,13.5 µM (active)
15,Cc1ccc(S(=O)(=O)N2c3ccccc3-c3c(ssc3=S)C2(C)C)cc1,15.1 µM (active)
16,Cc1ccc(Nc2nc(N)nc(CSc3nnc(C)s3)n2)cc1,inactive
17,COc1ccc(C(=O)Nc2nc(-c3ccccn3)cs2)cc1S(=O)(=O)N1CCOCC1,1.51 µM (active)
18,O=C(Nc1cc([N+](=O)[O-])ccc1O)c1cccc(C(=O)Nc2cc([N+](=O)[O-])ccc2O)c1,6.01 µM (active)
19,C[C@H](O)[C@@H]1CN2CCc3c([nH]c4ccc(-c5ccc6c(c5)OCO6)cc34)[C@@H]2C[C@@H]1N(C)C(=O)NC1CCCCC1,inactive
20,Cc1cccc(NC(=S)NC(=O)c2ccco2)n1,10.7 µM (active)
21,O=C(CC(=O)c1c(F)cccc1Cl)c1ccccc1O,inactive
22,CC(=O)Oc1cccc2c1C(=O)C1CC=CC(OC(C)=O)C1C2=O (stereo not given),9.53 µM (active)
23,COc1ccc(C(=O)Nc2cc(OC)c(NC(=O)Nc3ccccc3)cc2OC)cc1,inactive
